Experimental data: the supplement of paper PMC11417369
In all, about 25,000 sequences were measured (“ln(normalized median fluorescence intensity)”: median about 7.1, highest 2% from about 10 on). This is one part of a sample in which the highest values are shown more often than they occur.

What follows are sequences tested on PfSIP2 AP2 domain 1 (GST-tagged) (assay: gcPBM binding intensity (ln(normalized median fluorescence intensity)); higher = stronger DNA binding).
How it was run: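 Alexa488 anti-GST antibody, scanned at 488 nm, detected GST-tagged P. falciparum DNA-binding domains that had been expressed in E. coli and incubated for 1 h on an Agilent 4 × 180k array. The array carried primer-extended double-stranded 36-bp intergenic genomic probes and negative controls. Binding intensity is the highest Masliner-normalised natural-log median intensity across replicate spots of either orientation of each probe.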

Row | Sequence | gcPBM binding intensity (ln)
1 | TCATATTTCCATAGGAGTACATAAAAAAAATAATAT [XGTACX_site7601] | 7.06
2 | TTTTGCAATAATGTTGCACACTAAATAGTCATATAT [CACACA_site7977] | 7.61
3 | TAATATAAAGGAAAAGAAAAGAAAAGAATATACAAT [CACACA_negctrl_site1369] | 6.69
4 | AAAAACAAACTGTGCATGCACCAAAAAAAAAAAAAA | 10.4
5 | AGCATTAAAAATGGAATGGAATTAAGCTATATATTA [CACACA_negctrl_site1571] | 6.63
6 | TATTTCACTTTTTGTCTGCACTAAAATTTTATGGTA | 7.74
7 | TTCTATTTGTAAAATTGTACAAAATAAATAACAAAA [XGTACX_site1007] | 7.04
8 | AGAACATGCAAACATGCACACAGAAAAAAAAAATAT [CACACA_site8442] | 8.26
9 | GTGATGGTACAATATACACACTTAAAAAAAAAAAAT [CACACA_site5360] | 7.17
10 | CACCCCCACAGACACACACACACACCGATATATATA [CACACA_site8010] | 7.89
11 | ATACGAAAAAATAGACGTACTATGAAATAATAATTT [XGTACX_site8387] | 6.87
12 | TTTAATATTATTATTTTACACACTTTTTTCCTTTTA [CACACA_site8780] | 6.64
13 | ATAAAATAAAATAAATGTACACGAAAAAAAATATTT [XGTACX_site3747] | 7.25
14 | TATATATATATATGAGTGCATATGTGTAATATAAAA | 9.27
15 | CACATATACAAAAAGAAATGTTTAGTTGAAAATTAA [CACACA_negctrl_site1407] | 6.67
16 | ATAAAAATAAAAAGTGTGCACACAAAAATATATATA [GTGCAC_site9931] | 8.78
17 | AATTTAATATAATGCACACATAAAAAAAAAAAAAAA [CACACA_site123] | 7.42
18 | TTAATTGACATAAAAAGTACTCATATAGATATGCAC [XGTACX_site6391] | 8.9
19 | ATAGAACAATTCAGAAGTACATAAAAAGAAAAATTT [XGTACX_site3015] | 6.9
20 | AGAAAGGTGGTATTAAAAGAATAACCTATGAATAAA [GTGCAC_negctrl_site325] | 6.79
21 | ATTATATCATCTAAAACATGCACACATATGTACTCT [TGCATGCA_site949] | 7.12
22 | GGAAAATACATTCCAGTGCATTAATTTATTCAACGT | 8.59
23 | GGTATTTATGGACGCGTGCACACACATATGAACAAA | 9.35
24 | TCATTGAAAATTGTTGCACACATAATAATTAAATAT [CACACA_site8554] | 7.36
25 | TTTTTTTTCAATGGTTGTACAAAGTAAAACAACAAA [XGTACX_site1582] | 7.2
26 | TAAAAGAAATAATATACACACATATATAAAAATAAA [CACACA_site1329] | 6.86

Row | Sequence | gcPBM binding intensity (ln)
27 | ATATCAATTTTTGGTGGTACGTAGGAAGTTTCAGAA [XGTACX_site6881] | 7.4
28 | AATATTGTATATAATAAACACACAATATTAAAAATA [CACACA_site8262] | 6.99
29 | TTATATAATCCTTTCAAACACACAAAATATAATTAA [CACACA_site1830] | 6.91
30 | TATTATATATTAAATGCATGTAAAAATAATATTAAA [TGCATGCA_site643] | 7.02
31 | TATGTTTTTACGTGTGTGCACTTTGTAGAGATAAGT | 10.7
32 | TATAAACATAAAACCAGTACATATATATTTTTCTTC [XGTACX_site212] | 6.84
33 | TACTTATTTGATTGGGTGCATATATATAGTATGTAT [GTGCAC_site9845] | 10.6
34 | AAGATCGCATGAAATGAACACACATAAAAAAAATAT [CACACA_site9353] | 7.05
35 | TATGTATAAATATATGCACACATATATATATTTATA [CACACA_site9150] | 7.18
36 | AAAAAAAGAAATTAGGTGCATAGCATTAACCGATAA [GTGCAC_site9582] | 10.1
37 | CACCAATTCATATGCACACACATCTGCATATTATAT [CACACA_site1773] | 7.43
38 | AGATATTATAATTAATGTACAAAAAGAAAAAATAGA [XGTACX_site8964] | 7.04
39 | AAAAAAAAAAAAAGAACACACACAGTGCACATTCGG [CACACA_site8163] | 10.6
40 | CATATAAAAAATATGGTGCAGTTTTTTTTTTTTTTT | 10.4
41 | ATTCGTCACATTTTTTGATATATATATATATATATA [CACACA_negctrl_site1785] | 9.68
42 | TTTGTTTTTCATAGTGCACACATAACCAAAAATAGT [CACACA_site9030] | 10.5
43 | ATAAAAGAATAAATAAAACACATATATATATATATA [XGTACX_negctrl_site31] | 9.43
44 | ATATCGTTATTTTTATGTACTAAAATATTTAATTAT [XGTACX_site3516] | 7.09
45 | TATATATATATGTGCACACATATATAATATGTATAA [CACACA_site715] | 9.37
46 | AAAAATAATCATTAGGTGCAAAAAATATATATATAT [GTGCAC_site9631] | 9.96
47 | ATTATCAATATGAAGGTGCATTTAAATAATATTTAC | 10.7
48 | ATAACAAAATGAAGAGTGCATTACCAAGTGGGTAAA [GTGCAC_site9450] | 8.64
49 | AATATTTTTTTTTAAACATGCATATTTGCATTACCC [TGCATGCA_site437] | 6.99
50 | GACTGAACAACATAATGTACATTTATAAGTATATAT [XGTACX_site3813] | 7.15
51 | GCATGTATAATGGTAGTGCATATAATAATATAATAA [GTGCAC_site9548] | 9.06
